# Bioassay records deposited in PubChem by National Center for Advancing Translational Sciences (NCATS).
# Sampled rows, rich in hits. Any-hit rate of the full collection: about 9.4%.
# ELG1 repair inh: inhibitors of ELG1-dependent DNA repair in HEK293T cells; HEK293T ELG1-luciferase reporter, luminescence, 16 h; DNA damage induced by 5-fluorouridine; Potency, µM (series often up to 46.1 µM), without a hit: at the highest dose activity change, negative = inhibition, usual class: inhibitors; 2.3% of 330,000 active; further: on the % scale 0 is the no-effect control and ±100 the full control effect; nearly all actives have a fitted effect of over 55% in size
#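 5-Fluorouridine DNA damage + compound/DMSO, 2,000 cells/well, 16 h, 37 °C/5% CO2. ONE-Glo, 30 min RT, luminescence. Readout = decrease in reporter signal.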
# ELG1 genotoxic: induces genotoxicity in HEK293T cells with luciferase-tagged ELG1 | Potency, µM (highest dose often 46 µM), inactives show top-dose activity change, positive = activation, most hits filed as activators | HEK293T ELG1-luciferase reporter, luminescence, 16 h | 1.3% of 330,000 active; further: % of control where 0% means no effect; nearly all actives have a fitted effect of over 60% in size
#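 After overnight (16 hr) compound treatment at 37 °C, ELG1-luciferase HEK293T cells were lysed with ONE-Glo; luminescence quantified 30 min later at room temperature.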
# FLuc counter: counter-screen for miR-21 project: firefly luciferase inhibitors or activators; 6.9% of 360,000 active; Potency, µM (highest dose often 57.5 µM), inactives show top-dose activity change, negative = inhibition, actives largely listed as inhibitors; P08659; purified FLuc, Km substrates, luminescence inhibition;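 further: plate controls were vehicle for no effect and reference inhibitor for full effect; nearly all actives have a fitted effect of over 55% in size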
# Target sequence (P08659 whole entry, looked up): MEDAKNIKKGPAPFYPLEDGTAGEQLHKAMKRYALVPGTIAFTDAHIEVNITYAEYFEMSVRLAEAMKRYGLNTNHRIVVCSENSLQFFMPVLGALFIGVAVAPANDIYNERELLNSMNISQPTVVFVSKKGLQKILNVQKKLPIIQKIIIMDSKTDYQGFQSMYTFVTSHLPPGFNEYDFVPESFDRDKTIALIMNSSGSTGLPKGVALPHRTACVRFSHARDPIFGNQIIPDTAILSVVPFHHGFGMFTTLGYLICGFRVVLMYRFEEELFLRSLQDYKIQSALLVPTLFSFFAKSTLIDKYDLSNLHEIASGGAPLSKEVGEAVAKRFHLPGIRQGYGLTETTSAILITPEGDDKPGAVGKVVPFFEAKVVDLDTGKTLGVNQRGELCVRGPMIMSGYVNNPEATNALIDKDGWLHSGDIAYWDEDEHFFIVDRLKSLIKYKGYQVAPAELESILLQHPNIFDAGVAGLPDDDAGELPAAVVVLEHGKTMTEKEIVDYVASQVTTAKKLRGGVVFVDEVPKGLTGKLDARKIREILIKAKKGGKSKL
#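 Biochemical qHTS of compounds, final roughly 60 µM downward over six points, against 10 nM purified firefly luciferase using Km concentrations of substrates (10 uM D-luciferin, 10 uM ATP) in Tris acetate pH 7.5 buffer; luminescence output.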
# SMN2 splice enh: increases expression of the SMN2 splice variant | HEK293 SMN2-luciferase splicing reporter, luminescence, 30-36 h | Potency, µM (titrated, usually from 46.1 µM), for the others: at the highest dose activity change, positive = activation, actives largely listed as activators | 2.8% of 210,000 active | AID 1458; further: % of control where 0% means no effect; nearly all actives have a fitted effect of over 55% in size
#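 qHTS luciferase splicing reporter: luminescence rises when SMN2 exon 7 is included in transfected HEK293 cells. Compound exposure lasted 30-36 h at 37C, with 4.5 mM final sodium butyrate as control, followed by a ONE-Glo read.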
# Rab9 prom act: Rab9 promoter activation; Huh7 Rab9 promoter-luciferase reporter, luminescence, 24 h; Potency, µM (titrated, usually from 9.22 µM), for the others: at the highest dose activation, negative = inhibition, actives largely listed as activators; 2.8% of 320,000 active; further: % of control where 0% means no effect; nearly all actives have a fitted effect of over 60% in size
#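 Luminescence read-out: Huh7 cells stably expressing Rab9-luciferase, treated 24 h with compound at 37 °C, then lysed with luciferase reagent for 10 min at ambient before reading.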
# NPC1 promoter act: NPC1 promoter activation; AID 485313; Huh7 NPC1 promoter luciferase reporter, 24 h; 2.4% of 320,000 active; Potency, µM (doses to about 9.22 µM), for inactives: at the highest dose activation, actives largely listed as activators; further: % of control where 0% means no effect; nearly all actives have a fitted effect of over 60% in size
#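 Luciferase expression driven by the NPC1 promoter was measured in stably transfected Huh7 cells after a 24 h compound incubation, using a luciferase reagent and a luminescence read.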
# * marks the source's active call; other numbers are inactive results; ? = inconclusive; nt = no result given; [ ] = remark or other dose. The call rests on the fitted dose curve; in most records, active means well fitted curve in the direction sought with a large enough effect; inconclusive means small, poorly fitted or top-dose-only effect, or another doubt; inactive means no such curve, though single readings can be large; an effect the other way counts as inactive or inconclusive. Potency means the concentration at half of the fitted maximal effect.
SMILES,ELG1 repair inh,ELG1 genotoxic,FLuc counter,SMN2 splice enh,Rab9 prom act,NPC1 promoter act
O=C(COC(=O)c1cccc(S(=O)(=O)N2CCOCC2)c1)c1ccccc1,15.7%,-3.0%,13.5µM*,nt,-2.3%,-3.9%
O=C(CCCCCCCC(=O)c1ccccc1)c1ccccc1,1.2%,-0.2%,-17.9%,0.7%,-6.9%,10.3%
C/C(=N\NC(=O)c1cccs1)c1ccc2ccccc2c1,?,8.5%,-16.1%,nt,?,?
CCOC(=O)c1cccc(NC(=O)CCC(=O)N2CC(C)Oc3ccc(C)cc32)c1 (centres undefined),nt,nt,-7.6%,nt,nt,nt
O=C(Nc1cccc(S(=O)(=O)N2CCCC2)c1)c1ccc(Cl)nc1,9.2µM*,-8.1%,nt,nt,nt,nt
COc1cccc(/C=C/c2nc(C#N)c(NCCc3ccc(OC)c(OC)c3)o2)c1,nt,nt,1.0%,-11.5%,nt,nt
O=C(CN1C(=O)CCC1=O)c1ccc(-c2ccccc2)cc1,?,16.7%,?,3.98µM*,?,24.5%
O=C(NCCn1ccc2ccccc21)c1ccc(Cl)cc1,nt,nt,21.3µM*,12.6µM*,nt,nt
COc1ccc(-c2csc(NC(=O)c3cccc(N4C(=O)CCC4=O)c3)n2)cc1OC,?,-0.1%,15.1µM*,nt,-5.3%,-1.5%
CCOC(=O)Cn1cc(Cl)cc(C(=O)Nc2ccccc2)c1=O,3.4%,5.5%,16.9µM*,nt,-1.9%[1.84 µM],-3.7%
C/C=C/C(=O)N1CC2(CC(c3cccc(NC(=O)COc4ccc(Cl)cc4)c3)=NO2)C[C@@H]1C(N)=O (some centres undefined),?,-4.3%,19µM*,nt,-6.0%,?
CCOc1ccccc1NC(=O)CSc1nnc2[nH]c(=O)cc(-c3ccccc3)n12,nt,nt,6.01µM*,nt,nt,nt
CCn1cc(C(=O)NCCCOC)c(=O)c2cc(S(=O)(=O)N(C)C3CCCCC3)ccc21,?,-0.5%,-1.4%,-6.0%,-4.8%,-8.2%
CCN=c1scc(-c2ccco2)n1/N=C/c1ccc(O)cc1,?,11.6µM*,6.75µM*,?,?,?
COc1cccc2c(C)cc3nnc(SCC(=O)Nc4ccc(C)cc4)n3c12,nt,nt,-15.2%,nt,nt,nt
O=C(COc1ccccc1F)c1ccc(O)cc1O,25.8%,13.2%,?,-4.8%,7.4%,11.9%
CCC(=O)Nc1ccc(F)c(Cl)c1,6.6%,-0.2%,0.5%,-14.0%,-0.1%,0.4%
CCOC(=O)C1(Cc2cccc(OC)c2)CCN(C2CCOCC2)CC1,?,?,3.01µM*,nt,?,?
COc1ccc(-c2nc3sc(CCNC(=O)Cc4ccc(Cl)cc4)c(C)n3n2)cc1,nt,nt,-18.0%,nt,nt,nt
c1ccc(-c2csc(NC3=NCCCCC3)n2)cc1,?,?,19µM*,11.2µM*,?,17.6%
COc1ccc2c(=O)c3ccccc3oc2c1,?,?,12µM*,nt,?,3.55µM*
Cc1ccc(NC(=O)NCCOCCn2c(=O)oc3ccccc32)c(C)c1,nt,nt,-5.7%,-1.5%,nt,nt
Cc1cc(C)c(NC(=O)c2ccc3c(c2)CCN3S(C)(=O)=O)c(C)c1,-0.2%,-5.1%,0.2%,nt,0.2%,0.4%
O=C(NCCc1ccc(Cl)cc1)C(=O)NCC(c1ccc2c(c1)OCO2)N1CCOCC1 (centres undefined),nt,nt,0.6%,nt,nt,nt
O=C(NNC(=O)c1ccc(Cl)cc1Cl)c1csc(-c2cccnc2)n1,0.4%,2.7%,5.36µM*,nt,16.8%,24.7%
SMILES,ELG1 repair inh,ELG1 genotoxic,FLuc counter,SMN2 splice enh,Rab9 prom act,NPC1 promoter act
COc1cc(/C=N\NC(=O)C2COc3ccccc3O2)cc(OC)c1O (centres undefined),-0.3%,6.2%,-4.3%,nt,-0.7%,-5.9%
CN(C)c1ccc(/C=C(\C#N)C(=O)c2ccccc2)cc1,-1.8%,7.5%,0.426µM*,nt,0.1%,-3.5%
O=C(Nc1cccnc1)Nc1ccc(Br)cc1Cl,12.0%,3.3%,-20.6%,-9.0%,3.6%,8.0%
COc1ccc(-c2nc3cc(NC(=O)c4ccc(C)cc4)ccc3o2)cc1Cl,nt,nt,-6.7%,-2.8%,nt,nt
COc1ccc(OC)c(Nc2cc(C)nc3ccccc23)c1,20.6µM*,-8.8%,5.3%,-15.5%,-0.5%,-1.0%
O=C(Oc1c(CN2CCOCC2)cc(Cl)c2cccnc12)c1cccs1,?,-16.7%,-9.0%,-61.2%,-40.9%,-40.7%
CC(=O)c1cccc(NC(=O)/C=C/c2ccc(S(=O)(=O)N3CCOCC3)cc2)c1,23.1µM*,-5.2%,nt,nt,nt,nt
O=C(c1cnccn1)N1CCC2(CC1)CN(Cc1cc(C(F)(F)F)cc(C(F)(F)F)c1)C2,nt,nt,nt,-5.2%,nt,nt
CCc1ccccc1N(C)C(=O)Nc1cn(CC(C)C)c(=O)c2ccccc12,nt,nt,-1.2%,nt,nt,nt
Cc1cc(C)nc(NS(=O)(=O)c2ccc(NC(=O)c3nc(SC(C)C)ncc3Cl)cc2)n1,nt,nt,?,17.6%,nt,nt
COc1ccccc1NC(=O)c1ccccc1-c1nc(-c2ccccc2OC)no1,?,-7.5%,10.7µM*,18.4%,7.8%,5.2%
COc1ccc(Cl)cc1C(=O)NC(=S)Nc1ccccc1N1CCOCC1,4.0%,9.7%,5.4%,nt,10.3%,3.6%
O=C(N/N=C/c1ccc(F)c(F)c1)c1cccc(S(=O)(=O)N2CCCCC2)c1,4.5%,0.6%,6.5%,nt,-1.8%,-4.5%
Cc1ccc(-n2cccc2/C=C2/C(=N)N3C(=NC2=O)SN=C3S(C)(=O)=O)cc1Cl,?,4.7%,-3.6%,11.9%,2.7%,-4.0%
COc1ccc2oc(C(=O)NCCN3CCOCC3)c(C)c2c1OC,?,10.3µM*,15.1µM*,nt,2.24µM*,2µM*
CCOC(=O)c1sc2nc3c(SCCC(=O)O)cc(C(=O)c4cc(OC)ccc4O)cn3c(=O)c2c1C,-7.1%,0.6%,3.01µM*,-19.6%,1.6%,1.5%
CC(C)C(NC(=O)C1CCCCC1)C(=O)Nc1ccncc1 (centres undefined),-7.1%,0.2%,2.1%,3.6%,0.9%,-2.0%
COC(=O)c1ccccc1NC(=O)c1c(NC(=O)c2ccco2)sc2c1CCC(C(C)(C)C)C2 (centres undefined),nt,nt,0.9%,-6.0%,nt,nt
Clc1ccc(OCc2nc(-c3ccccn3)no2)c(Br)c1,?,0.82µM*,0.213µM*,0.562µM*,0.447µM*,0.355µM*
Cc1ccc(-c2nn3c(C)nnc3c3ccccc23)cc1S(=O)(=O)NCc1ccccc1,0.5%,3.4%,-1.3%,-7.0%,3.1%,-4.0%
Oc1c(Cl)cc(Cl)c2cccnc12,2.31µM*,?,?,-65.3%,0.3%,-9.3%
C/C(=N\Nc1ccc(Cl)c(C(=O)O)c1)c1ccc(Br)s1,27.0%,17.5%,?,nt,17.2%,19.9%
CCN1CCCC1CNC(=O)c1cn(C)c2ccc(S(=O)(=O)N3CCCCCC3)cc2c1=O (centres undefined),-4.4%,2.0%,0.6%,-6.4%,-4.5%,1.3%
